A short description of assay [1]: ATG_TAL_CIS: Attagene CIS-FACTORIAL HepG2 Assay for human TAL Basal Promoter (AID 2282966; active = hit-call score of the fitted dose curve at least 0.9, where 1 is the maximum; inactive = score below 0.9;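 also: background control endpoint measuring basal TAL promoter reporter mRNA not a specific factor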). Particulars: HepG2 Attagene cis-factorial TAL promoter reporter; actives raise or lower the signal. In short, it runs like this: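 Endogenous transcription-factor activity is sensed in HepG2 cells through transfected cis-promoter reporter constructs. After 24 h dosing, reporter transcripts are quantified by RT-PCR and capillary electrophoresis. Gain or loss of signal is fitted relative to DMSO.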

Assay [2] is described as follows: ATG_TGFb_CIS: Attagene CIS-FACTORIAL HepG2 Assay for human Transforming Growth Factor (TGF) (AID 2282967; active = hit-call score of the fitted dose curve at least 0.9, where 1 is the maximum; inactive = score below 0.9). The following applies: HepG2 Attagene CIS TGFb reporter, mRNA transcription; actives raise or lower the signal. In short, it runs like this: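 Transient MRTU transfection of HepG2 (FuGene 6). Dose 24 h. TriZol RNA, oligo(dT) RT, PCR, 6-FAM primer extension, HpaI cut, CE. Bidirectional fit, DMSO = baseline.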

Assay [3] can be described thus: ATG_VDRE_CIS: Attagene CIS-FACTORIAL HepG2 Assay for human Vitamin D Receptor Element (VDRE) (AID 2282968; active = hit-call score of the fitted dose curve at least 0.9, where 1 is the maximum; inactive = score below 0.9). Particulars: HepG2 VDRE cis-reporter transcription, actives raise or lower the signal. The gist of the method: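 Compounds were applied for 24 h to HepG2 cells transfected with promoter-regulated reporter units. Total RNA was reverse-transcribed, and reporter amplicons were fluorescently labelled and sized by capillary electrophoresis.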

Assay [4] concerns the target Nuclear receptor subfamily 1 group I member 3 (Homo sapiens) (UniProt Q14994). The assay is described as follows: ATG_CAR_TRANS: Attagene TRANS-FACTORIAL HepG2 Assay for human Constitutive Androstane Receptor (CAR) (AID 2282969).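 Also: activators raise reporter mRNA above DMSO so AC50 marks induction.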 Particulars: HepG2 Attagene TRANS-FACTORIAL CAR reporter. The gist of the method: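 Transiently transfected HepG2, multiplex TRANS reporters (CAR-Gal4 chimera driving GAL4-UAS reporter). 24 h dosing. Readout: reporter transcript by RT-PCR + capillary electrophoresis, fluorescence intensity; positive direction vs DMSO.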

Assay [5] has as its target Steroid hormone receptor ERR1 (Homo sapiens) (UniProt P11474). The assay is described as follows: ATG_ERRa_TRANS: Attagene TRANS-FACTORIAL HepG2 Assay for human Estrogen-Related Receptor alpha (ERRa) (AID 2282971). The following applies: HepG2 Attagene TRANS reporter, ERRa transactivation. The gist of the method: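 HepG2 cells were transiently transfected with multiple GAL4-UAS reporter units, then dosed with compound for 24 h. Total RNA was reverse-transcribed, reporter cDNA PCR-amplified and fluorescently labelled, and fragments resolved by capillary electrophoresis; induction was compared with DMSO.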

The target of assay [6] is X-box-binding protein 1 (Homo sapiens) (UniProt P17861). Kind of assay: ATG_Xbp1_CIS: Attagene CIS-FACTORIAL HepG2 Assay for human X-box Binding Protein 1 (XBP1) (AID 2282972; active = hit-call score of the fitted dose curve at least 0.9, where 1 is the maximum; inactive = score below 0.9). The following applies: HepG2 XBP1 cis-element reporter, Attagene multiplex; actives raise or lower the signal. In short, it runs like this:
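Human hepatoma HepG2, cis-element reporter system, 24 h treatment; mRNA quantified by RT-PCR/CE fluorescence; fit relative to DMSO.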

The target in assay [7] is Glucocorticoid receptor (Homo sapiens) (UniProt P04150). The assay is described as follows: ATG_GR_TRANS: Attagene TRANS-FACTORIAL HepG2 Assay for human Glucocorticoid Receptor (GR) (AID 2282978).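 Also: activators score as hits since higher reporter transcript over DMSO is fitted.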 Particulars: HepG2 Attagene TRANS GR reporter, mRNA transcription. In short, it runs like this: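 After 24 h incubation with test chemical, transfected HepG2 cells were lysed for RNA; reporter cDNA was amplified, FAM-labelled, HpaI-digested and sized on a capillary analyser. Signal gain relative to DMSO was scored.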
Glucocorticoid receptor (Homo sapiens), sequence (P04150 whole entry, looked up): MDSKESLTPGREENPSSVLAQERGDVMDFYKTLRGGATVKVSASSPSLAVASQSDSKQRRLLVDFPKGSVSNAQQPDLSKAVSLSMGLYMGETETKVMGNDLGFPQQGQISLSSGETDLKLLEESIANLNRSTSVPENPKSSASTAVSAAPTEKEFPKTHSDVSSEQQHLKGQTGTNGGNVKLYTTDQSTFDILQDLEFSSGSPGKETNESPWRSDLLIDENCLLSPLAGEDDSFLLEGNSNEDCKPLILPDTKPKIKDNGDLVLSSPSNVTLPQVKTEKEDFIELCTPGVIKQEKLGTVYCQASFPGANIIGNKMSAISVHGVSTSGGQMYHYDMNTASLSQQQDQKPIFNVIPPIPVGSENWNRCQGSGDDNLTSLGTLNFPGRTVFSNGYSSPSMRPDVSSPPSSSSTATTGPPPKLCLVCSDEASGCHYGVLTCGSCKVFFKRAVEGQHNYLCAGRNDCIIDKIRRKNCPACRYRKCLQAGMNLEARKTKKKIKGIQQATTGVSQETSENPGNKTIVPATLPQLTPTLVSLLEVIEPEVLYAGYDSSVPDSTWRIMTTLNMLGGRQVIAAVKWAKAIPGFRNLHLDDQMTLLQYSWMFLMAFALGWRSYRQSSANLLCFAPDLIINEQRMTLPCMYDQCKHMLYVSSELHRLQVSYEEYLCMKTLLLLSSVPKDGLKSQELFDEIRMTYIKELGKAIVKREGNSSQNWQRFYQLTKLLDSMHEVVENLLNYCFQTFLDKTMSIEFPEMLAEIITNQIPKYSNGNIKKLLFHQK

Assay [8] concerns the target Oxysterols receptor LXR-alpha (Homo sapiens) (UniProt Q13133). Kind of assay: ATG_LXRa_TRANS: Attagene TRANS-FACTORIAL HepG2 Assay for human Liver X Receptor alpha (LXRa) (AID 2282980). Particulars: HepG2 Attagene TRANS reporter, LXRa transactivation. The gist of the method:
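Transient HepG2 transfectants, 24 h dosing, RT-PCR/CE mRNA reporter quantitation; gain-of-signal vs DMSO.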

In assay [9] the target is Hepatocyte nuclear factor 4-alpha (Homo sapiens) (UniProt P41235). The assay is described as follows: ATG_HNF4a_TRANS: Attagene TRANS-FACTORIAL HepG2 Assay for human Hepatocyte Nuclear Factor 4 alpha (HNF4a) (AID 2282982). Particulars: HepG2 HNF4a transactivation reporter, mRNA readout. In short, it runs like this:
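Endpoint reflects transcriptional activation of a GAL4-UAS reporter by an HNF4a-GAL4 chimera in transfected HepG2 cells, 24 h post-dosing. Fluorescence from RT-PCR products separated by capillary electrophoresis; DMSO baseline.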

Assay [10] in a line: ATG_M_06_TRANS: Attagene TRANS-FACTORIAL HepG2 Assay for M06 Transcription Factor (Internal Marker) (AID 2282983). The following applies: HepG2 Attagene TRANS M06 internal marker reporter. The gist of the method: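 Human liver HepG2 cells bearing transiently transfected chimeric NR-GAL4 reporter units were treated with chemicals for 24 h. Total RNA was reverse-transcribed, reporter sequences amplified and labelled, then quantified by capillary electrophoresis. Activity was fitted upward relative to DMSO.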

Assay [11] concerns the target Nuclear receptor subfamily 4 group A member 2 (Homo sapiens) (UniProt P43354). Kind of assay: ATG_NURR1_TRANS: Attagene TRANS-FACTORIAL HepG2 Assay for human Nuclear Receptor Related Protein 1 (NURR1) (AID 2282985). Particulars: HepG2 Attagene TRANS reporter, mRNA readout. In short, it runs like this: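 Endpoint: reporter mRNA increase relative to DMSO. HepG2 cells transfected with reporter units, treated 24 h; RNA processed by RT-PCR, labelling, HpaI digestion and capillary electrophoresis.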

Assay [12] addresses Transcriptional activator Myb (Homo sapiens) (UniProt P10242). Kind of assay: ATG_Myb_CIS: Attagene CIS-FACTORIAL HepG2 Assay for human Myeloblastosis (Myb) Proto-Oncogene Transcription Factor (AID 2282986; active = hit-call score of the fitted dose curve at least 0.9, where 1 is the maximum; inactive = score below 0.9). Particulars: HepG2 Attagene CIS-FACTORIAL Myb reporter transcription; actives raise or lower the signal. In short, it runs like this: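 After 24 h of compound dosing, total RNA from transfected HepG2 cells is reverse-transcribed and the reporter sequences amplified, labeled and separated by capillary electrophoresis. Values come from bidirectional fitting against DMSO.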

The target in assay [13] is Nuclear respiratory factor 1 (Homo sapiens) (UniProt Q16656). The assay is described as follows: ATG_NRF1_CIS: Attagene CIS-FACTORIAL HepG2 Assay for human Nuclear Respiratory Factor 1 (NRF1) Orphan Gene (AID 2282987; active = hit-call score of the fitted dose curve at least 0.9, where 1 is the maximum; inactive = score below 0.9). Particulars: HepG2 NRF1 cis-element reporter, Attagene multiplex; actives raise or lower the signal. In short, it runs like this:
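Measured: fluorescent reporter-specific RT-PCR products from transfected HepG2 cells, separated by capillary electrophoresis. Exposure lasted 24 h. Analysis used bidirectional curve fitting with DMSO as negative control.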

Assay [14] deals with Estrogen receptor (Homo sapiens) (UniProt P03372). The assay is described as follows: ATG_ERa_TRANS: Attagene TRANS-FACTORIAL HepG2 Assay for human Estrogen Receptor alpha (ERa) (AID 2282970). The following applies: HepG2 Attagene TRANS ERa GAL4 reporter, mRNA. In short, it runs like this:
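Transfected HepG2 cells carrying GAL4-UAS-driven reporter units were dosed for 24 hours. Total RNA was reverse-transcribed, reporter sequences PCR-amplified, FAM-labelled, HpaI-digested and resolved by capillary electrophoresis. Increases over DMSO control defined activity.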

For assay [15], the target named is Oxysterols receptor LXR-beta (Homo sapiens) (UniProt P55055). Kind of assay: ATG_LXRb_TRANS: Attagene TRANS-FACTORIAL HepG2 Assay for human Liver X Receptor beta (LXRb) (AID 2282981). Particulars: HepG2 Attagene TRANS GAL4-LXRb reporter, mRNA. In short, it runs like this:
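Multiplexed reporter assay, HepG2, 24 h dosing. Fluorescence of labelled RT-PCR products after capillary electrophoresis gives transcript level; positive fitting direction relative to DMSO.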

Assay [16] in a line: ATG_M_32_TRANS: Attagene TRANS-FACTORIAL HepG2 Assay for M32 Transcription Factor (Internal Marker) (AID 2282984).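 Also: transcript level of a background control reporter unit measured by RT-PCR and capillary electrophoresis.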 The following applies: HepG2 Attagene TRANS M32 internal marker reporter. In short, it runs like this:
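Internal-marker readout from a multiplexed transcription reporter panel. HepG2 cells were transfected with GAL4-UAS reporter units, treated 24 hours, and reporter transcript levels determined by fluorescence after RT-PCR and capillary separation.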

In assay [17] the target is Bile acid receptor (Homo sapiens) (UniProt Q96RI1). Kind of assay: ATG_FXR_TRANS: Attagene TRANS-FACTORIAL HepG2 Assay for Farnesoid X Receptor (FXR) (AID 2282979).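 Also: hits raise reporter mRNA above DMSO so AC50 marks FXR activation.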 Particulars: HepG2 Attagene TRANS FXR-GAL4 reporter transcription. The gist of the method: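 Chimeric FXR-GAL4 activity in transiently transfected human HepG2 liver cells is scored as induction of reporter mRNA after 24 h of dosing. Detection uses RT-PCR with fluorescent labelling and capillary electrophoresis, with DMSO serving as baseline.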

Assay [18] can be described thus: ATG_M_19_TRANS: Attagene TRANS-FACTORIAL HepG2 Assay for M19 Transcription Factor (Internal Marker) (AID 2282974). The following applies: HepG2 Attagene TRANS-FACTORIAL M19 internal marker reporter. The gist of the method:
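Transfected HepG2 (GAL4-UAS MRTUs), 24 h compound, TriZol RNA, DNase-treated RT, reporter PCR, FAM label, HpaI digest, CE fluorescence; gain vs DMSO.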

Our source for the AC50 and outcome values is PubChem BioAssay (EPA / NIEHS).

Results filed as inconclusive are left out. Calls of active or inactive are those of the source. The calls were made as follows, unless noted: active = hit-call score of the fitted dose curve at least 0.9, where 1 is the maximum; inconclusive = response in the unintended direction; inactive = score below 0.9.

In general, AC50 refers to the concentration at which the activity in the assay is half-maximal.

Oxysterols receptor LXR-alpha (Homo sapiens), sequence (Q13133 whole entry, looked up): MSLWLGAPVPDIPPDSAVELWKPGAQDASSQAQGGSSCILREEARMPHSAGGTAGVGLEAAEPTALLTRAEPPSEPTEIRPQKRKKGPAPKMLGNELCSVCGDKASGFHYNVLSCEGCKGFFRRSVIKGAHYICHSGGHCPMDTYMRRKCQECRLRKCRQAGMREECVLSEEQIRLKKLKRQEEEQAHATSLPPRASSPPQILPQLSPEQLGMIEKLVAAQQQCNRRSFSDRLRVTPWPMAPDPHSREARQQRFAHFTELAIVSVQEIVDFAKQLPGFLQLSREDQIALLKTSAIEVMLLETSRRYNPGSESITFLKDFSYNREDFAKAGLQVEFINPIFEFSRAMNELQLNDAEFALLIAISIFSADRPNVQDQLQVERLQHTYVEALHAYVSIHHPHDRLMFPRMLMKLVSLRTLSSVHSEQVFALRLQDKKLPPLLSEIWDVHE
Nuclear respiratory factor 1 (Homo sapiens), sequence (Q16656 whole entry, looked up): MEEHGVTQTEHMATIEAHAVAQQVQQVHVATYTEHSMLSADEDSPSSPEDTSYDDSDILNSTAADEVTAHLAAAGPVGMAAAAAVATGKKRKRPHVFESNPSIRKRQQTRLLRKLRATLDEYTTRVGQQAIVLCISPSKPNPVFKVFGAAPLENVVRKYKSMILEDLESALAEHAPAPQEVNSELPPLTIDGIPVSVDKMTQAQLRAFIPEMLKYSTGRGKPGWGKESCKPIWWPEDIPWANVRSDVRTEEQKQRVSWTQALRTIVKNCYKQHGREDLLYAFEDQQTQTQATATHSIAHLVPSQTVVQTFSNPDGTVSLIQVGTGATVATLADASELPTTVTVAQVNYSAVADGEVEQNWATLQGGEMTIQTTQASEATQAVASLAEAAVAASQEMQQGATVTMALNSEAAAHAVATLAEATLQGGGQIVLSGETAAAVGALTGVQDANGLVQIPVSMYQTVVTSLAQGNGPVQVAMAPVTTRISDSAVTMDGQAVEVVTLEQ
Nuclear receptor subfamily 1 group I member 3 (Homo sapiens), sequence (Q14994 whole entry, looked up, the tested form may be a part): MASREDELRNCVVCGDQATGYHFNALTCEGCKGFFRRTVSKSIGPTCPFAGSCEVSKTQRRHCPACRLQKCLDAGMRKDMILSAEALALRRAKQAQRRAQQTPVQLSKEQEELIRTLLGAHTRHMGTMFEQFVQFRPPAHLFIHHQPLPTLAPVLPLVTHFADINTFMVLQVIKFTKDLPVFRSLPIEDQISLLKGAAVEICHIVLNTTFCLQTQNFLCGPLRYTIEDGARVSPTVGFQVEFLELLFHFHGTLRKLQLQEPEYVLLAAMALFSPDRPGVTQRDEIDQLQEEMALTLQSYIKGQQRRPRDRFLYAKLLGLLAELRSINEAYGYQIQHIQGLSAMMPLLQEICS
Hepatocyte nuclear factor 4-alpha (Homo sapiens), sequence (P41235 whole entry, looked up, the tested form may be a part): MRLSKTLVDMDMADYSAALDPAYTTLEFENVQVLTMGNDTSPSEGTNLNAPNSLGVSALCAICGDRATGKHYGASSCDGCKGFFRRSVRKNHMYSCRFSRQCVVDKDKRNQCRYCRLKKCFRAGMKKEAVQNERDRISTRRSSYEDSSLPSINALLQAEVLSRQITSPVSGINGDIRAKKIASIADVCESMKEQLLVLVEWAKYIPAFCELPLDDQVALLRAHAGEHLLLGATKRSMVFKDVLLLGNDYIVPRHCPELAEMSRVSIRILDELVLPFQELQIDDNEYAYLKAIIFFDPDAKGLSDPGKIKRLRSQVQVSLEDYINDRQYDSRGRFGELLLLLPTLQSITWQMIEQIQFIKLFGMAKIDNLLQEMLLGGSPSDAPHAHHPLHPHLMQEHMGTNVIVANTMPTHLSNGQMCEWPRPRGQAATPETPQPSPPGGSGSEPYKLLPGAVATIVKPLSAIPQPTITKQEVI
Transcriptional activator Myb (Homo sapiens), sequence (P10242 whole entry, looked up): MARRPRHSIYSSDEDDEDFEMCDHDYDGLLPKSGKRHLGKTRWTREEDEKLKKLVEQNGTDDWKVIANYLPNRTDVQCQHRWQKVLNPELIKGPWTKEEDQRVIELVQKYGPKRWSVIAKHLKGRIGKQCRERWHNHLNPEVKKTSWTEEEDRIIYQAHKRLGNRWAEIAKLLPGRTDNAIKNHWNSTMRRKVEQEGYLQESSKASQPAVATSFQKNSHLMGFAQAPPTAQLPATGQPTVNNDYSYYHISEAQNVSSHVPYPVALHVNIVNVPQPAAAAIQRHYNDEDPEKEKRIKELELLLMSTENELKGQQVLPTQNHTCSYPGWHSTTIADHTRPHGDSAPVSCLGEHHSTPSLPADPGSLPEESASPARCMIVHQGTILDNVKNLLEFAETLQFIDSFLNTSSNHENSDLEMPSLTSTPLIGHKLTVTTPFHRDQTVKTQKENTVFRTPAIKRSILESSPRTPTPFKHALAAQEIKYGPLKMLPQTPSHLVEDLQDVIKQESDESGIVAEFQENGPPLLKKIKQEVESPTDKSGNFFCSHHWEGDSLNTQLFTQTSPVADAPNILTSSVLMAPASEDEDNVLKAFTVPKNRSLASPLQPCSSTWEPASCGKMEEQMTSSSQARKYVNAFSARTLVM
Oxysterols receptor LXR-beta (Homo sapiens), sequence (P55055 whole entry, looked up, the tested form may be a part): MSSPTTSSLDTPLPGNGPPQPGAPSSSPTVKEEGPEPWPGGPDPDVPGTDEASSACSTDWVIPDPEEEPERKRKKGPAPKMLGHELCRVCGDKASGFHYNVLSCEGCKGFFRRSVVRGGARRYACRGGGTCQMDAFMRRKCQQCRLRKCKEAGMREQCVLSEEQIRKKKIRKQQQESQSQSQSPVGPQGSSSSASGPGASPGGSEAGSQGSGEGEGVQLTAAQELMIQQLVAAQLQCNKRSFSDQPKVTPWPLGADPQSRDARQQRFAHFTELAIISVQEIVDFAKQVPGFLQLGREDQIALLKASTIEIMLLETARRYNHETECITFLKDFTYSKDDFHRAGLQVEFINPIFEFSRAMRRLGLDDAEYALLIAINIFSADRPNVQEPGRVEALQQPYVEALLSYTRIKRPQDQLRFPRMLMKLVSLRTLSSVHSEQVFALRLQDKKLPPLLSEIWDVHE
X-box-binding protein 1 (Homo sapiens), sequence (P17861 whole entry, looked up): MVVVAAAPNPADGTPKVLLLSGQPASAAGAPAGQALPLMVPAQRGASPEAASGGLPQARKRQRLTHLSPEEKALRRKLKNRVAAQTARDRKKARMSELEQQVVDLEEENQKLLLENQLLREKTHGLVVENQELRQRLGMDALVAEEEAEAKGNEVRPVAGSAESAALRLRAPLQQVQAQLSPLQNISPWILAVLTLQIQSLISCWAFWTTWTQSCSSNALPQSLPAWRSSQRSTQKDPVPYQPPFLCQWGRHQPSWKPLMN
Nuclear receptor subfamily 4 group A member 2 (Homo sapiens), sequence (P43354 whole entry, looked up): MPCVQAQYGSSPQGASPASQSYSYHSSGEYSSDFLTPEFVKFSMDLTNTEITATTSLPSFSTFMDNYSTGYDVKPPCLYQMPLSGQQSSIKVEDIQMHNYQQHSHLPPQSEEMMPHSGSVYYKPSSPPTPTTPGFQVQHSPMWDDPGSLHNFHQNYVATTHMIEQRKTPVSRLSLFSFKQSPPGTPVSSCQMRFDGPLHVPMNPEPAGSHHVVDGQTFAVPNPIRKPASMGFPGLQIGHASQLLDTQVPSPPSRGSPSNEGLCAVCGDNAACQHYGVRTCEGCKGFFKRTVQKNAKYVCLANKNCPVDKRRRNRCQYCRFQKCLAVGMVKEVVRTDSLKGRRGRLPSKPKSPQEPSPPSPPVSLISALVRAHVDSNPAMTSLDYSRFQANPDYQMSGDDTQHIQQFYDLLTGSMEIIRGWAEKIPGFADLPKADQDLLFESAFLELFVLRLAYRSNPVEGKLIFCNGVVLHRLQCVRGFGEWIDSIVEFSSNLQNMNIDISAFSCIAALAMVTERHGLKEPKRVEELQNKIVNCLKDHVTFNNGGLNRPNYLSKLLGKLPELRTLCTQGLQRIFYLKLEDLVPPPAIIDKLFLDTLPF
Steroid hormone receptor ERR1 (Homo sapiens), sequence (P11474 whole entry, looked up, the tested form may be a part): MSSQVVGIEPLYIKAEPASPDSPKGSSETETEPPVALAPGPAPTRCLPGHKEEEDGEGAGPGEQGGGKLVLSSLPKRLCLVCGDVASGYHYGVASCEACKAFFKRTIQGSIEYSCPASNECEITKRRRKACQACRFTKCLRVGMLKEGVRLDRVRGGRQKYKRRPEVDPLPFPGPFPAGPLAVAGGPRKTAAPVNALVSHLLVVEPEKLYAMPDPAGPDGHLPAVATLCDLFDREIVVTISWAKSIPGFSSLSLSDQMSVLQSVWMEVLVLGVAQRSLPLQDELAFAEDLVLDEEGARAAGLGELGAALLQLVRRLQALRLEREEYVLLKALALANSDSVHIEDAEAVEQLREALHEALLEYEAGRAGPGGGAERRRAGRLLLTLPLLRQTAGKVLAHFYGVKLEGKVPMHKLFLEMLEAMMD

For `CC(C)C1=CC2=CC[C@@H]3[C@](C)(CCC[C@@]3(C)C(=O)O)[C@H]2CC1`, the AC50 was 52.1 µM (active) in assay [1]; 0.551 µM (active) in assay [2]; 4.54 µM (active) in assay [3]; 26.8 µM (active) in [8]; 111 µM (active) in assay [11]. For the same compound, the result in assay [4], in assay [5], in [6], in [7], in [9] and in [10] was inactive. Also, in assay [12], the compound was classed as inactive.

Take `CC(=O)Nc1ccc2c(c1)Cc1cc(NC(C)=O)ccc1-2`: the call in assay [1], in assay [2], in assay [3], in assay [4], in [6] and in [7] was inactive. Also, the compound was called inactive in assay [9], in assay [10], in assay [11], in assay [12] and in [13].

On to `CCN(Cc1cccc(S(=O)(=O)O)c1)c1ccc(C(=C2C=CC(=[N+](CC)Cc3cccc(S(=O)(=O)[O-])c3)C=C2)c2ccccc2)cc1`, for which the compound was classed as inactive in assay [1], in assay [3], in [4], in assay [14], in assay [6] and in assay [8]. The result in [15], in assay [9], in [10], in assay [16], in [12] and in assay [13] was inactive. Moreover, the AC50 in assay [2] is 37.4 µM (active).

On to `CC(C)(C)c1ccc(OC(=O)c2ccccc2O)cc1`, for which the compound was called inactive in assay [1], in assay [2], in [3], in assay [4], in assay [6] and in assay [17]. The compound was classed as inactive in assay [15], in [9], in assay [10], in [11], in assay [12] and in [13]. In addition, the half-maximal activity concentration (AC50) in assay [14] was 6.14 µM (active).

For the compound `CCOc1ccc(N)c([N+](=O)[O-])c1`, the outcome in assay [1], in assay [2], in assay [3], in [4], in assay [6] and in [15] was inactive. Moreover, the call in assay [9], in assay [10], in [11], in assay [12] and in assay [13] was inactive.

As for `C=CC(=O)NC(C)(C)CS(=O)(=O)O`, the result in assay [1], in [2], in assay [3], in [4], in assay [6] and in assay [18] was inactive. The outcome in assay [8], in assay [9], in assay [16] and in [13] was inactive.
